{"source": "paper PMC7826789", "about": "(International Journal of Molecular Sciences, 2021)", "key": {"[1]": {"test_system": "SRC"}, "[2]": {"test_system": "SRMS"}, "[3]": {"test_system": "STK10"}, "[4]": {"test_system": "STK16"}, "[5]": {"test_system": "TAK1"}, "[6]": {"test_system": "STK17B"}, "[7]": {"test_system": "STK36"}, "[8]": {"test_system": "TAOK3"}, "[9]": {"test_system": "TBK1"}}}
{"smiles": "COc1cc2ncnc(Nc3cccc(Cl)c3F)c2cc1O[C@H]1CC[C@H]([C@@H]2NCCNC2=O)CC1", "note": "[BI00133844]", "values": [{"measurement": "Kinases covered", "setting": "[1]", "result": "SRC"}]}
{"smiles": "CCCS(=O)(=O)Nc1ccc(F)c(-n2cc(-c3cncc(OC)c3)nn2)c1F", "note": "[BI00865461]", "values": [{"measurement": "Kinases covered", "setting": "[2]", "result": "SRMS"}]}
{"smiles": "COc1ccc2cc(-c3c(-c4ccncc4)nc(-c4ccc(S(C)(=O)=O)cc4C)n3C)ccc2c1", "note": "[SB-633825]", "values": [{"measurement": "Kinases covered", "setting": "[3]", "result": "STK10"}]}
{"smiles": "COc1cc2ncn(-c3cc(OCC4CCCO4)c(C(N)=O)s3)c2cc1OC", "note": "(centres unmarked) [GSK204607]", "values": [{"measurement": "Kinases covered", "setting": "[3]", "result": "STK10"}]}
{"smiles": "CC(C)N1CC(=O)N(C)c2cnc(Nc3cccc(S(=O)(=O)CCN4CCOCC4)c3)nc21", "note": "[BI00009348]", "values": [{"measurement": "Kinases covered", "setting": "[4]", "result": "STK16"}, {"measurement": "Kinases covered", "setting": "[5]", "result": "TAK1"}]}
{"smiles": "C[C@@H]1CCNC(=O)c2cc3ccc(C(=O)Nc4nc5ccccc5n4CCCN(C)C)cc3n21", "note": "[BI00645435]", "values": [{"measurement": "Kinases covered", "setting": "[6]", "result": "STK17B"}]}
{"smiles": "CNc1nc(-c2ccc3c(N)n[nH]c3c2)cc(N2C[C@@H](C(=O)Nc3ccccc3)CC[C@H]2C)n1", "note": "[GSK2298859]", "values": [{"measurement": "Kinases covered", "setting": "[6]", "result": "STK17B"}]}
{"smiles": "O=C(Nc1cccc(-c2nn3ncccc3c2-c2ccnc(Nc3cccnc3)n2)c1)c1c(F)cccc1F", "note": "[GSK312879]", "values": [{"measurement": "Kinases covered", "setting": "[7]", "result": "STK36"}]}
{"smiles": "COC[C@@H](C)N[C@H]1CC[C@H](Nc2cc(-c3cccc(NCC4(C#N)CCOCC4)n3)c(Cl)cn2)CC1", "note": "[NVP-2]", "values": [{"measurement": "Kinases covered", "setting": "[8]", "result": "TAOK3"}]}
{"smiles": "CN(C)C/C=C/C(=O)Nc1ccc(C(=O)Nc2cccc(Nc3ncc(Cl)c(-c4c[nH]c5ccccc45)n3)c2)cc1", "note": "[THZ1]", "values": [{"measurement": "Kinases covered", "setting": "[9]", "result": "TBK1"}]}
